Screening results deposited in PubChem by National Center for Advancing Translational Sciences (NCATS).
In the library only some 6.1% were active in any assay of this set; here they are far more common.
D1 ag = activates the human D1 dopamine receptor; activation, % at 2 µM; hit rate 1% among 360,000; P21728; HEK293 T-REx D1 cells, calcium flux, agonist mode; in the data active means activation above about 30%; further: 0% is about no effect
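Tetracycline-induced HEK293 TREx D1 cells, force-coupled to calcium signalling, were dye-loaded with a no-wash calcium kit. Compound was pin-added after a 10 s baseline. Fluorescence was read kinetically at 1 cycle/s for 180 s, with calcium rises flagged as agonism.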
D1 antag = blocks dopamine activation of the human D1 receptor; activity change, negative = inhibition, % at 10 µM; AID 504652; hit rate 3.2% among 360,000; HEK293 TREx D1 cells, calcium flux, dopamine EC80; hits give low values; in the data active means activity change below about -30%; further: on the % scale 0 is the no-effect control and ±100 the full control effect
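Inducible Hek293 Trex D1 cells (tetracycline, overnight, 30 C). Calcium dye 30–90 min RT. Antagonist mode: EC80 dopamine added after 180 s compound read.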
DRD3 agonist = D3 dopamine receptor (human) agonism; P35462; D3R DiscoveRx beta-arrestin cells, luminescence, 90 min; max activation, %; hit rate 0.58% among 410,000; AID 652048; in the data active means max activation above about 30%; further: 0% is about no effect
Target sequence (P35462 whole entry, looked up): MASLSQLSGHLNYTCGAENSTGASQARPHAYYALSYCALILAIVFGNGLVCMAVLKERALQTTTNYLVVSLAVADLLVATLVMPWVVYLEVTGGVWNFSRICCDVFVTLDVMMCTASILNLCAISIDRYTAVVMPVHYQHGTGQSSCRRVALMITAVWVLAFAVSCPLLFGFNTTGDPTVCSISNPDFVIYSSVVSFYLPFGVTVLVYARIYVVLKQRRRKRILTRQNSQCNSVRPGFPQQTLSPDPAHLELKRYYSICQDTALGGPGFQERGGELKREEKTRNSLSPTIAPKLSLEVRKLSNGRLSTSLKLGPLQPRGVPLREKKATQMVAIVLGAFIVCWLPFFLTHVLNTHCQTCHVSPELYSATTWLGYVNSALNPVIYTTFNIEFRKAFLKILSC
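Agonist-mode cell screen: cells plated at 1500/well and incubated overnight at 37 °C, then exposed to library compounds for 90 min at 37 °C. Detection reagent was added for 30–60 min at room temperature, and luminescence was read.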
D1 potentiator = potentiators of human D1 dopamine receptor; P21728; HEK293 TREx D1 cells, calcium flux, dopamine EC20 potentiation; potentiation, % at 10 µM; hit rate 0.036% among 360,000; AID 504651; in the data active means potentiation above about 30%; further: 0% is about no effect
DRD3 antagonist = antagonists of human D3 dopamine receptor. hit rate 2.5% among 360,000. P35462. max response, negative = inhibition, %. D3R cells, DiscoveRx beta-arrestin luminescence, antagonist mode; hits give low values; in the data active means max response below about -50%; inconclusive means no clear call, values can overlap the other calls; further: on the % scale 0 is the no-effect control and ±100 the full control effect
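Cells plated overnight at 1500 cells/well, then exposed to library compounds with dopamine controls for 90 minutes at 37 degrees C. DiscoveRx reagent added for 30–60 minutes at room temperature; luminescence read, quantitative HTS format.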
Numbers without * were called inactive; ? = inconclusive; nt = no result shown.

SMILES | D1 ag | D1 antag | DRD3 agonist | D1 potentiator | DRD3 antagonist
COc1ccc(S(=O)(=O)NCCc2cn3ccsc3n2)cc1OC | 0 | 6 | 18 | -3 | nt
O=C(CCCN1C(=O)S/C(=C/c2ccccc2)C1=S)Nc1ccc(C(=O)O)cc1 | 4 | -40* | 4 | -2 | -25
Cn1c(SCC(=O)NCC2CCCO2)ncc(C(=O)Nc2ccccc2)c1=O (centres undefined) | 0 | 24 | -4 | -2 | ?
CCc1ccc(C2C(C#N)=C(N)C(C#N)(C#N)C3=CCC(C(C)(C)C)CC32)cc1 (centres undefined) | 0 | 4 | -12 | -2 | -93*
O=C(NNC(=O)c1ccc(NC(=O)c2ccccc2)cc1)c1ccccc1 | 59* | 8 | 2 | -5 | -3
COc1ccc(C2CCCN2C(=S)Nc2ccccc2C)cc1OC (centres undefined) | 5 | -8 | 15 | -14 | -5
O=C(COc1ccc(Br)cc1)N1CCNC1=O | 1 | -4 | 7 | -4 | 12
O=C(NCCOC(=O)c1ccncc1)c1ccccc1 | 4 | 3 | 3 | -4 | -29
CCOc1ccc(OCC)c(NC(=O)CN2CCN(c3cccc(C)c3C)CC2)c1 | 0 | -16 | 7 | -8 | -19
COc1ccc(/C=C2\SC(c3ccc(C)cc3)=NC2=O)cc1OC | 53* | -6 | -9 | -5 | 4
O=C(NCCN1CCC(n2c(=O)[nH]c3ccccc32)CC1)c1ccccc1Cl | nt | nt | -12 | nt | -100*
CCOC(=O)c1c(-c2ccc(C)o2)csc1NC(=O)CN1CCN(CC)CC1 | 3 | 2 | 2 | -9 | -106*
Cc1ccc(-n2nc3c(=O)n(CC(=O)NC(C)CCc4ccccc4)nc(C)c3c2C)cc1 (centres undefined) | -1 | 7 | 7 | 1 | 5
CCOc1ccc(N2C(=O)/C(=C/c3ccccc3)N=C2SC)cc1 | 3 | -1 | 10 | -3 | 27
COC(=O)c1cc(=O)n(Cc2ccco2)c(=Nc2ccc(F)cc2)s1 | 0 | -35* | -10 | -2 | -24
OC(COc1ccc(Cl)c2ccccc12)CN1CCN(c2ccccn2)CC1 (centres undefined) | 5 | -20 | 72* | -1 | 5
CN(C)CCCN(C(=O)c1ccc(S(=O)(=O)N2CCc3ccccc32)cc1)c1nc2c(Cl)cccc2s1 | 5 | -3 | -9 | 2 | -17
CCCCCCOC(=O)Cc1c(C)nc(N)[nH]c1=O | 1 | 5 | 0 | 2 | 6
c1ccc(CN2C3=NCCCN3c3ccccc32)cc1 | 0 | -1 | -6 | -2 | -7
Cc1cc(Cl)ccc1OC(C)C(=O)NCCCn1ccnc1 (centres undefined) | 7 | -35* | 3 | -9 | 8
Cc1ccc(C(C)C)c(OCCCn2c(=O)oc3ccc(C)cc32)c1 | 14 | 11 | 2 | -1 | nt
O=C(COc1ccccc1Cl)Nc1ccc(N2CCCC2)cc1 | 1 | -29 | 4 | -2 | 3
COC(=O)c1c(SC)nc2ccccc2c1OCc1ccccc1C | 12 | 29 | 32* | 0 | nt
Cc1ccccc1[C@H](NC1c2ccccc2C=Cc2ccccc21)P(=O)(c1ccccc1)c1ccccc1 | nt | nt | -5 | nt | -56*
Cc1ccc(C[C@H](C(=O)O)N2C(=O)c3ccc(C(=O)O)cc3C2=O)c(C)c1 | 2 | 6 | nt | -7 | nt
SMILES | D1 ag | D1 antag | DRD3 agonist | D1 potentiator | DRD3 antagonist
CCC(=O)c1ccc(OCC(=O)OCC(=O)NCCC2=CCCCC2)cc1 | 8 | -31* | 6 | -5 | 1
CC1=CC(=C(C#N)c2nc3ccccc3s2)C=C(C)N1Cc1ccco1 | 44* | -9 | -18 | -10 | -56*
COc1cc(OC)c(C2C(C(=O)O)c3ccccc3C(=O)N2C)cc1OC (centres undefined) | 1 | 28 | 1 | -4 | 2
COc1cc(OC)cc(C(=O)NC(C(=O)NNC(=O)c2ccc(C)cc2)C(C)C)c1 (centres undefined) | 1 | 15 | -9 | 5 | -16
CCOc1ccc(CN2CCN(c3ncnc4sc5c(c34)CC(C)CC5)CC2)cc1 (centres undefined) | -2 | -33* | -29 | -1 | nt
CN1Cc2cccc3c2C(Cc2ccccc2S3)C1 (centres undefined) | 3 | -27 | -9 | -1 | -64*
CC1=C(C(=O)Nc2ccccc2)C(c2ccccc2)n2nc(-c3ccco3)nc2N1 (centres undefined) | 0 | 10 | -2 | -4 | nt
CC(=O)OCc1cc(=O)n2nc(C3CCCCC3)sc2n1 | 2 | -6 | -1 | -3 | nt
O=C(CCC(=O)N1CCSc2ccccc21)Nc1cccc(F)c1 | 4 | -31* | -5 | -2 | 1
CCS(=O)(=O)Nc1cc(-c2cn3ccc(C)cc3n2)ccc1C | 2 | 0 | -17 | 4 | nt
O=C(O)/C=C/c1ccc(Cn2ccnc2)cc1 | nt | nt | -13 | nt | -8
CCOC(=O)CC1C(=O)NCCN1C(=O)c1cccc(OC)c1 (centres undefined) | 5 | 5 | 2 | 2 | -6
CC(CC(=O)Nc1cccnc1)c1ccccc1 (centres undefined) | 1 | 0 | 42* | -3 | -11
O=C(CC(c1ccccc1)c1ccccc1O)NCCN1CCOCC1 (centres undefined) | 0 | -53* | -4 | 0 | -55*
Cc1cc(OCC(O)CN2CCN(c3ccccn3)CC2)cc(C)c1Cl (centres undefined) | 6 | 33 | 51* | -9 | -3
O=C(CSc1nnc(C2CC2)n1C1CC1)c1cccs1 | nt | nt | -2 | nt | 6
CCCc1nc2c(s1)CCc1onc(-c3ccc(Br)cc3)c1-2 | nt | nt | 43* | nt | 15
Cc1c(C(c2cccc([N+](=O)[O-])c2O)c2c(C)n(C)n(-c3ccccc3)c2=O)c(=O)n(-c2ccccc2)n1C | 1 | 2 | -8 | -6 | -23
CC1(Oc2ccccc2)CCN(Cc2ccc(-c3ccccn3)cc2)C1 (centres undefined) | nt | nt | -13 | nt | -79*
Cc1cc(C)c2c(=O)n(CC(=O)Nc3cccc(F)c3)sc2n1 | 12 | -32* | -8 | -1 | ?
O=C(Nc1ccc(CN2CCCCC2)cc1)Nc1ccccc1Cl | 14 | 0 | -28 | 0 | -52*
COc1cccc(/C=N/Nc2ncnc3scc(-c4ccccc4)c23)c1OC | 2 | -4 | 36* | -5 | 42
O=[N+]([O-])c1ccc(O)c(Nc2c([N+](=O)[O-])ccc3nonc23)c1 | 19 | -49* | -18 | -2 | ?
O=[N+]([O-])c1c(Nc2ccccc2O)cc(Cl)c2nonc12 | 2 | -26 | -33 | -4 | -140*
Cc1cc(C)c(S(=O)(=O)c2ccc(C(C)(C)C)cc2)c(Cl)n1 | 34* | -27 | -1 | -7 | -3
CC1CCC(NC(=O)Cn2c3c(c(-c4ccccc4Cl)cc2=O)CCC3)CC1 (centres undefined) | -1 | 5 | -12 | -3 | -77*
COC(=O)c1c(-c2ccc(Cl)cc2)noc1N1CCN(c2cccc(C(F)(F)F)c2)CC1 | 4 | -5 | 95* | 0 | nt
COc1ccccc1N1CCN(C(CNC(=O)C2CCCCC2)c2cccnc2)CC1 (centres undefined) | 4 | 1 | -14 | 0 | -71*
